Active and inactive are the calls of the source. The calls were made as follows: active = hit-call score of the fitted dose curve at least 0.9, where 1 is the maximum; inactive = score below 0.9.

The nature of assay [1]: APR_HepG2_CellCycleArrest_24hr: Apredica 24-hour HepG2 Assay for Cell Cycle Arrest (AID 2282905).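 Also: cell cycle arrest scored as ratio of 2N to 4N nuclear DNA content.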 The note with it: imaging, actives raise or lower the signal. Put shortly: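 Cell cycle arrest is scored from nuclear DNA content measured by high-content imaging of Hoechst 33342-stained HepG2 cells following 24-hour treatment at ten concentrations up to 200 uM, with DMSO as baseline.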

Assay [2] in a line: APR_HepG2_NuclearSize_24hr: Apredica 24-hour HepG2 Assay for Nuclear Size (AID 2282907). The note with it: high-content imaging, actives raise or lower the signal. In short, it runs like this: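 Compounds in DMSO (final 0.5%) were added to human HepG2 hepatoma cells at ten concentrations up to 200 uM for 24 hr. Fixed nuclei were stained with Hoechst 33342, and nuclear diameter was quantified from automated images.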

A short description of assay [3]: APR_HepG2_CellLoss_24hr: Apredica 24-hour HepG2 Assay for Cell Loss (AID 2282908).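 As to AC50: fit in both directions so a hit may be cell loss or gain.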 The note with it: high-content imaging. In short, it runs like this: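 Cell number is quantified by fluorescence imaging of Hoechst 33342-stained nuclei following dosing at 0.39–200 uM in 0.5% DMSO. Curves are fitted in both directions from the DMSO baseline.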
A short description of assay [4]: APR_HepG2_MicrotubuleCSK_24hr: Apredica 24-hour HepG2 Assay for Microtubule CSK Stabilty (AID 2282909). The settings on record: HepG2 microtubule cytoskeleton imaging, actives raise or lower the signal. In short, it runs like this:
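Steps: dose HepG2 for 24 h (0.39–200 uM, 0.5% DMSO); fix 30 min in 3.7% formaldehyde at room temperature; permeabilize; stain alpha-tubulin 60 min; image microtubule cytoskeleton at 20x. Signal change fitted in both directions relative to DMSO.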

Assay [5] is described as follows: APR_HepG2_MitoticArrest_24hr: Apredica 24-hour HepG2 Assay for Mitotic Arrest (AID 2282910). The note with it: high-content imaging, actives raise or lower the signal. In short, it runs like this: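 HepG2 human liver cells were exposed to compounds at 0.39–200 uM (10 concentrations, duplicate) in 0.5% v/v DMSO for 24 hr, then fixed and immunostained for phospho-histone H3 with Hoechst 33342. Mitotic arrest came from HCS fluorescent imaging, fitted bidirectionally against DMSO.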

Assay [6] can be described thus: APR_HepG2_MitoMembPot_24hr: Apredica 24-hour HepG2 Assay for Mitochondrial Membrane Potential (AID 2282911). The settings on record: imaging, actives raise or lower the signal. In short, it runs like this:
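Human hepatoma HepG2 cultures received ten compound concentrations up to 200 uM for 24 hr. Membrane-potential dye signal, captured by automated fluorescence microscopy, was scored for gain or loss against DMSO controls.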

A short description of assay [7]: APR_HepG2_MitoMass_24hr: Apredica 24-hour HepG2 Assay for Mitochondrial Mass (AID 2282912). The settings on record: high-content imaging, actives raise or lower the signal. Put shortly:
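The liver line HepG2 was dosed in duplicate across a 0.39–200 uM series, with final DMSO held at 0.5% v/v, and harvested at 24 hr. High-content imaging measured mitochondrial dye staining.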

Assay [8] in a line: APR_HepG2_p53Act_24hr: Apredica 24-hour HepG2 Assay for p53 Activation (AID 2282913).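 Also: p53 protein immunofluorescence averaged per cell in HepG2 with Hoechst nuclei.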 The note with it: high-content imaging, actives raise or lower the signal. Put shortly: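 Automated fluorescence imaging quantifies p53 immunostaining in HepG2 cells after a 24 hr exposure (0.39–200 uM, duplicate, 0.5% DMSO). Nuclei are located by Hoechst 33342 staining.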
The nature of assay [9]: APR_HepG2_CellCycleArrest_72hr: Apredica 72-hour HepG2 Assay for Cell Cycle Arrest (AID 2282914). The settings on record: high-content imaging, actives raise or lower the signal. Put shortly: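 Cell cycle arrest in HepG2 was scored from nuclear DNA content after 72 hr compound treatment (0.39–200 uM). Activity, either gain or loss, was fitted against the DMSO baseline.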

A short description of assay [10]: APR_HepG2_CellLoss_72hr: Apredica 72-hour HepG2 Assay for Cell Loss (AID 2282915). The settings on record: high-content imaging. In short, it runs like this: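 HepG2 cells were exposed for 72 hr to compounds at 0.39–200 uM (ten concentrations, duplicate) in 0.5% v/v final DMSO. Nuclei were stained with Hoechst 33342 after 3.7% formaldehyde fixation, imaged at 20x, and counted; fits bidirectional versus DMSO.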

Assay [11] can be described thus: APR_HepG2_P-H2AX_72hr: Apredica 72-hour HepG2 Assay for H2AX Phosphorylation (AID 2282916).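 Also: phospho-histone H2A.x immunostain intensity per cell marking DNA damage.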 The note with it: imaging, actives raise or lower the signal. Put shortly: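 Following 72 hr treatment with 0.39–200 uM compound, HepG2 cells were formaldehyde-fixed, permeabilized and stained for phospho-H2A.x; signal was measured by high-content imaging and fitted bidirectionally against DMSO controls.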

The nature of assay [12]: APR_HepG2_MitoMembPot_72hr: Apredica 72-hour HepG2 Assay for Mitochondrial Membrane Potential (AID 2282917). The note with it: imaging, actives raise or lower the signal. Put shortly:
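HepG2 cells exposed 72 h to compounds at 0.39–200 uM (0.5% v/v DMSO, duplicates); MitoTracker Red CMXRos 250 nM loaded 30 min before 3.7% formaldehyde fixation, imaged by HCS fluorescence. Bidirectional fit versus DMSO.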

The nature of assay [13]: APR_HepG2_MitoticArrest_72hr: Apredica 72-hour HepG2 Assay for Mitotic Arrest (AID 2282918). The settings on record: high-content imaging, actives raise or lower the signal. In short, it runs like this:
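Mitotic arrest in HepG2 is scored from phospho-histone H3 staining after 72 hr dosing across 0.39–200 uM, with DMSO at 0.5% v/v. Nuclei are identified by Hoechst 33342 and fluorescence intensity is quantified per cell.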

Assay [14] is described as follows: APR_HepG2_MicrotubuleCSK_72hr: Apredica 72-hour HepG2 Assay for Microtubule CSK Stabilty (AID 2282919). The note with it: HepG2 microtubule cytoskeleton, high-content imaging, actives raise or lower the signal. Put shortly:
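HepG2 human liver cells were dosed for 72 h at ten concentrations from 0.39 to 200 uM in duplicate (0.5% v/v DMSO final). Fixed, permeabilized cells were immunostained for alpha-tubulin (Cy5) with a Hoechst counterstain and imaged at 20x.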

Assay [15] is described as follows: APR_HepG2_P-H2AX_24hr: Apredica 24-hour HepG2 Assay for H2AX Phosphorylation (AID 2282920). The settings on record: high-content imaging, actives raise or lower the signal. In short, it runs like this: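 Signal comes from a FITC-labeled secondary detecting phospho-histone H2A.x in fixed HepG2 cells, quantified by automated imaging at 20x. Dosing ran 24 hr across 0.39–200 uM with 0.5% v/v DMSO.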

A short description of assay [16]: APR_HepG2_StressKinase_72hr: Apredica 72-hour HepG2 Assay for Stress Kinase (AID 2282921). The settings on record: HepG2 stress kinase (phospho-c-Jun) imaging, actives raise or lower the signal. In short, it runs like this:
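Fluorescence intensity of Cy3-tagged anti-phospho-c-Jun antibody, quantified per cell from Hoechst-defined nuclei across six images per well, served as the read-out following 72 h exposure (0.39–200 uM, 0.5% v/v DMSO).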

The nature of assay [17]: APR_HepG2_StressKinase_24hr: Apredica 24-hour HepG2 Assay for Stress Kinase (AID 2282922). The note with it: HepG2 stress kinase (phospho-c-Jun) imaging, actives raise or lower the signal. Put shortly: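 HepG2 cells exposed 24 hr to compound at 0.39–200 uM (10 concentrations, duplicate), 0.5% v/v DMSO final. Fixed in 3.7% formaldehyde, permeabilized with Triton X-100, immunolabeled for phospho-c-Jun with Hoechst 33342; HCS fluorescence imaging, bidirectional fit versus DMSO.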

Assay [18] in a line: APR_HepG2_p53Act_72hr: Apredica 72-hour HepG2 Assay for p53 Activation (AID 2282923).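 Also: average cellular p53 protein immunofluorescence intensity in HepG2 cells.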 The note with it: high-content imaging, actives raise or lower the signal. In short, it runs like this: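 HepG2 monolayers receive test compounds in duplicate at ten concentrations (0.39 through 200 uM) for 72 hr. They are then formaldehyde-fixed, antibody-labelled for p53, Hoechst-stained and imaged, with activity fitted bidirectionally versus DMSO.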

The nature of assay [19]: APR_HepG2_MitoMass_72hr: Apredica 72-hour HepG2 Assay for Mitochondrial Mass (AID 2282924).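 Also: MitoTracker Red CMXRos stain intensity per cell imaged as mitochondrial mass.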 The note with it: high-content imaging, actives raise or lower the signal. Put shortly:
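HepG2 cells were exposed for 72 hr to compounds at 0.39–200 uM (ten concentrations, duplicate, 0.5% v/v DMSO final). Live cells were stained with 250 nM MitoTracker Red CMXRos for 30 min, then fixed in 3.7% formaldehyde and imaged by HCS fluorescence.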

Assay [20] is described as follows: APR_HepG2_NuclearSize_72hr: Apredica 72-hour HepG2 Assay for Nuclear Size (AID 2282925). The settings on record: high-content imaging, actives raise or lower the signal. In short, it runs like this: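 HepG2 cells were exposed to compounds at ten concentrations from 0.39 to 200 uM (duplicate, 0.5% DMSO final) for 72 hr. After fixation in 3.7% formaldehyde, nuclei were stained with Hoechst 33342 (2 ug/mL) and imaged at 20x.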

Regarding `Cc1c(-c2cccnc2)c2ccccc2n1CCCCC(=O)O`, the compound was called inactive in assay [1], in assay [2], in assay [3], in assay [4], in assay [5] and in assay [6]. The compound was classed as inactive in assay [7], in [8], in assay [9], in assay [10], in assay [11] and in assay [12]. In addition, the compound was classed as inactive in assay [13], in assay [14], in [15], in assay [16], in assay [17] and in [18]. Besides, the outcome in assay [19] and in assay [20] was inactive.

Consider `O=C1OC(=O)C2C3C=CC(C3)C12` (stereo not drawn), for which the call in [1], in [2], in assay [3], in [4], in assay [5] and in [6] was inactive. The result in assay [7], in [8], in assay [9], in assay [11], in assay [12] and in assay [13] was inactive. Moreover, the outcome in assay [14], in [15], in assay [16], in assay [17], in [18] and in assay [19] was inactive.

`COC(=O)c1c(Cl)c(Cl)c(C(=O)OC)c(Cl)c1Cl`: the compound was called inactive in assay [1], in assay [2], in [3], in [4], in assay [5] and in [6]. In addition, the compound was classed as inactive in assay [7], in [8], in assay [9], in [10], in assay [11] and in assay [13]. For the same compound, the outcome in [14], in assay [15], in [16], in [17], in [18] and in [19] was inactive. The result in assay [20] was inactive.

Take `CC(C)=CCC/C(C)=C\CO`: the call in assay [1], in [2], in assay [3], in assay [4], in assay [5] and in [6] was inactive. The compound was classed as inactive in assay [7], in assay [8], in [9], in [10], in assay [11] and in assay [12]. Also, the result in assay [13], in assay [14], in [15], in [16], in assay [17] and in assay [18] was inactive. Moreover, the concentration at half-maximal activity (AC50) in [19] was 94.5 µM (active).

Take `Cc1[nH]cnc1C[C@H]1CCc2c(C)c3ccccc3n2C1=O`: the AC50 in [1] was 146 µM (active); in [3], 55.7 µM (active); in [8], 97 µM (active); in assay [9] it was 69.7 µM (active); in assay [10] it was 24.5 µM (active); in assay [11], 89 µM (active). Also, the half-maximal activity concentration (AC50) in assay [15] was 92.8 µM (active); in [16], 65 µM (active); in assay [17], 100 µM (active); in [18] it was 95 µM (active); in [19], 24.4 µM (active). Besides, the compound was classed as inactive in assay [2], in assay [4], in assay [5], in [6], in assay [7] and in assay [12]. Besides, in [14], the call was inactive.

In the case of `Cc1ccc(N)cc1O`, the compound was classed as inactive in assay [1], in assay [2], in [3], in [4], in [5] and in [7]. Moreover, the outcome in [8], in assay [9], in [11], in assay [14], in assay [15] and in assay [16] was inactive. Besides, the compound was classed as inactive in assay [17], in assay [18], in assay [19] and in assay [20]. In addition, the figures for the concentration at half-maximal activity (AC50) in [6], in [10] and in [12] were 0.917 µM (active), 10.5 µM (active) and 1.02 µM (active), respectively.

The term AC50 denotes the concentration at which the activity in the assay is half-maximal.
